# A selection: hits, their analogues and other compounds. The true share with any hit is near 10%.
# BAZ2B inh: blocks human BAZ2B | AlphaScreen BAZ2B-H3K14Ac peptide displacement | AID 504333 | 360,000 tested, 4.4% active | Potency, µM (doses to about 114 µM), for the others: at the top dose activity change, negative = inhibition, hits mostly inhibitors; also: % is scaled to controls: 0 for no effect and ±100 for the full control effect; nearly all actives have a fitted effect of over 60% in size
# Target sequence (Q9UIF8 whole entry, looked up): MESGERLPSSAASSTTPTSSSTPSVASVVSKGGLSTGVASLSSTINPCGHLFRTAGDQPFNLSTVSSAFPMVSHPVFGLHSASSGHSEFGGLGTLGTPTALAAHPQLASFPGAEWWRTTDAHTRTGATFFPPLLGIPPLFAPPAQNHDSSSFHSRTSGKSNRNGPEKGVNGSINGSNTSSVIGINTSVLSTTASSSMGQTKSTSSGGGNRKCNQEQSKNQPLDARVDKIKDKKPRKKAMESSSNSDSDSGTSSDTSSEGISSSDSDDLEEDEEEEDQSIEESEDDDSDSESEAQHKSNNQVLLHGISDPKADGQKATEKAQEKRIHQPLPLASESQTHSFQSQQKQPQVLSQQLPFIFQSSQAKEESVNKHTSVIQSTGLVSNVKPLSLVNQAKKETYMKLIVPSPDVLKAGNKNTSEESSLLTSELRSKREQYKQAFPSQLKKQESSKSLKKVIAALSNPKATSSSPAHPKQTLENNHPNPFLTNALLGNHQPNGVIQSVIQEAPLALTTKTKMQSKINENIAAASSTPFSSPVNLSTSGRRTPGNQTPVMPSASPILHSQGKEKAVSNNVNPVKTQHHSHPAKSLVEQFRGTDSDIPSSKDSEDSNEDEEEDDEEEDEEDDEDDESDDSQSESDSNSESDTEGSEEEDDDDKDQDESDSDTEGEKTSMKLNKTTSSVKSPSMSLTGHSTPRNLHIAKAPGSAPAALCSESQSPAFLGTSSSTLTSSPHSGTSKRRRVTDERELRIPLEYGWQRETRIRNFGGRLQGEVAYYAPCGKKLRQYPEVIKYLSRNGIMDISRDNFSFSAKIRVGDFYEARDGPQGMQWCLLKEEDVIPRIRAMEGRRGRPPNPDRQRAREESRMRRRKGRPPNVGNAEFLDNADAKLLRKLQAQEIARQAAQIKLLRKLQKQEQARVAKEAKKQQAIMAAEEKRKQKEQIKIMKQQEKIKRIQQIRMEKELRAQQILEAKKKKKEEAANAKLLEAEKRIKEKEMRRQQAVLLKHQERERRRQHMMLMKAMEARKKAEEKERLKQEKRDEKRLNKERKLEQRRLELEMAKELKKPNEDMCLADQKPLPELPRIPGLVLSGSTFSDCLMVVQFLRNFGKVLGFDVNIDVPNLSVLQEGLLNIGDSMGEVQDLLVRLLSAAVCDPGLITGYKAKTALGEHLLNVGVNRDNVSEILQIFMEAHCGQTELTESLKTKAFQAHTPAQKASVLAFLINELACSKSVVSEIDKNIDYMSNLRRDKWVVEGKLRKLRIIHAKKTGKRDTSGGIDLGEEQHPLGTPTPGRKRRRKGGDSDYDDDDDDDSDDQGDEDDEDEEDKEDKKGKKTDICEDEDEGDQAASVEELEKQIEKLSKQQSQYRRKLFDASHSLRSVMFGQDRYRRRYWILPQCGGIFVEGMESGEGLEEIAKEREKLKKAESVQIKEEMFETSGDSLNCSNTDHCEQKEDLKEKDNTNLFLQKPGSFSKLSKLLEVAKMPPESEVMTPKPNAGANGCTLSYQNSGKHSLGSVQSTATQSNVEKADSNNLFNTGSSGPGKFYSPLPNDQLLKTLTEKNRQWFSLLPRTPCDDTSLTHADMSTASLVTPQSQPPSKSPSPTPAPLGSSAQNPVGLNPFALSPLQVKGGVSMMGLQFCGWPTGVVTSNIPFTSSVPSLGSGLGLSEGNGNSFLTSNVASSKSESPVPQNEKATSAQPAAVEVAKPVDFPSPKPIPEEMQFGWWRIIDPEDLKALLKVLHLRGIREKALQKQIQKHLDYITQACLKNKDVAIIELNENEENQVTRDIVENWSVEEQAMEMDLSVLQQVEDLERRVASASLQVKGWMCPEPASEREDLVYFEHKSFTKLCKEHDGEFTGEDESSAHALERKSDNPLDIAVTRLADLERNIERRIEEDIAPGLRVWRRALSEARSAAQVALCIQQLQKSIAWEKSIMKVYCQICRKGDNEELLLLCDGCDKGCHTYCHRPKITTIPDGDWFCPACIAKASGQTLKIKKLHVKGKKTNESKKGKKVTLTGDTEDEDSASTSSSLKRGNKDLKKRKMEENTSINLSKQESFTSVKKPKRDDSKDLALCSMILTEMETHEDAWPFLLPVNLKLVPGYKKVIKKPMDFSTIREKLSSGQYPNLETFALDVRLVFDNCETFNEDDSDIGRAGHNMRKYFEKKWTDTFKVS
#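 AlphaScreen luminescence quantifies BAZ2B engagement of H3K14Ac peptide; the protein and biotinylated peptide are both at 50 nM final, buffer PBS pH 7.4 with 0.01% Tween-20, all steps at room temperature.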
# GLS inh: glutaminase GLS (human) inhibition. O94925. GLS enzymatic activity, qHTS titration. Potency, µM (titrated, usually from 45.5 µM), for inactives: top-dose activity change, negative = inhibition, hits mostly inhibitors. 410,000 tested, 0.21% active. AID 624170; also: % is scaled to controls: 0 for no effect and ±100 for the full control effect
#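 Two-point fluorescence kinetic (t0, 30 min RT) for hKGA; glutamate detected via glutamate oxidase–HRP–Amplex Red. Substrate: 1 mM L-glutamine solution; buffer 45 mM KH2PO4, pH 8.2.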
# JMJD2A Tudor: inhibitors of human JMJD2A Tudor domain | Potency, µM (titrated, usually from 114 µM), for the others: at the top dose activity change, negative = inhibition, most hits filed as inhibitors | 390,000 tested, 4.4% active | AlphaScreen JMJD2A-Tudor / H3K4me3 peptide binding | O75164; also: % is scaled to controls: 0 for no effect and ±100 for the full control effect; nearly all actives have a fitted effect of over 50% in size
# HP1b binding inh: inhibitors of HP1-beta chromodomain binding to methylated histone tails; P83916; AlphaScreen HP1-beta / biotin-H3K9me3 peptide binding; Potency, µM (series often up to 114 µM), without a hit: top-dose activity change, negative = inhibition, most hits filed as inhibitors; 390,000 tested, 0.56% active; AID 540317; also: nearly all actives have a fitted effect of over 70% in size
#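 Compound inhibition of the preformed complex between 50 nM HP1-beta and 50 nM biotinylated H3K9me3 peptide was read by AlphaScreen. Buffer was PBS pH 7.4 with 0.01% Tween-20. Incubations ran 30 min at room temperature, with 10 ug/mL donor/acceptor beads.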
# G9a block: blocks human histone lysine methyltransferase G9a | Q96KQ7 | G9a H3K9 monomethylation, AlphaScreen, 2 h | Potency, µM (highest dose often 102 µM), for inactives: at the top dose activity, negative = inhibition, actives largely listed as inhibitors | 350,000 tested, 8.8% active | AID 504332; also: % is scaled to controls: 0 for no effect and ±100 for the full control effect; nearly all actives have a fitted effect of over 75% in size
#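 G9a (20 nM) preincubated 15 min RT with compounds, then 500 nM biotinylated H3K9 peptide and 20 uM SAM added; 2 h RT reaction. Monomethyl-H3K9 product detected by AlphaScreen with anti-H3K9me1 antibody, streptavidin donor and anti-rabbit IgG acceptor beads.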
# * hit, by the source's call; ? = inconclusive; nt = no result shown; [ ] = dose if it differs, or a comment. Calls follow the shape of the dose curve; as a rule, active = well fitted curve in the direction sought with a large enough effect; inconclusive = small, poorly fitted or top-dose-only effect, or another doubt; inactive = no such curve, though single readings can be large; an effect the other way counts as inactive or inconclusive. Potency is read from the fitted curve at half-maximal effect.
SMILES,BAZ2B inh,GLS inh,JMJD2A Tudor,HP1b binding inh,G9a block
CN(C)c1ccc(NC(=S)c2ccc3ccccc3n2)cc1,2.5µM*,-24%,-12%,41%,2µM*
CCOc1ccc(NC(=O)c2oc3ccccc3c2NC(=O)c2ccc(OC)cc2OC)cc1,-27%,1%,-7%,59%,-26%[59 µM]
COc1cccc(NC(=S)N(CCCN2CCCC2)Cc2ccco2)c1,-3%,2%,-8%,31%,16%
O=C(Nc1ccccc1)Nc1ccc2ocnc2c1,-15%,20µM*,?,-3%,2%
CC(=O)Nc1ccc(-c2csc(NC(=O)CC(NC(C)=O)c3ccccc3)n2)cc1 (centres undefined),-3%,-5%,-13%,-18%,45µM*
CNS(=O)(=O)c1ccc2nc(NC(=O)c3ccc(N4C(=O)CCC4=O)cc3)sc2c1,-13%,?,?,13%,3.5µM*
C=CCn1c(SCCN2C(=O)c3ccccc3C2=O)nc2scc(-c3ccccc3)c2c1=O,-3%,nt,11%,12%,-9%
Cc1ccc(NC(=O)C(OC(=O)c2ccc(O)cc2)c2ccccc2)cc1Cl (centres undefined),-8%,-8%,-12%,56%,71µM*
O=C(CCS(=O)(=O)c1cccc2nsnc12)NC1CCCCC1,-1%,-4%,-13%,24%,22µM*
CCC(=O)N1N=C(c2ccc(Cl)cc2)CC1c1ccco1 (centres undefined),-35%,-8%,-26%,3%,10%
O=C(O)CC(C(=O)O)N1C(=O)/C(=C/c2ccc(-c3nc4ccccc4s3)o2)SC1=S (centres undefined),50µM*,11µM*,50µM*,28µM*,5µM*
COc1ccc(NC(=O)CN2CCN(S(=O)(=O)c3ccc(Cl)cc3)CC2)cc1Cl,2%,-1%,-11%,18%,11%[59 µM]
COc1ccc(-c2cc(OC(=O)c3cccc(Cl)c3)c3c(C)oc(C)c3c(=O)c2)cc1,50µM*,22%,?,1%,14µM*
COc1ccccc1C1C=C(c2ccc(Cl)cc2)Nc2nc(N3C(=O)CCC3=O)nn21 (centres undefined),nt,1%,45µM*,17%,?
Cc1cc(N=NC(=O)c2ccccc2O)c2ccccc2c1O,-38%,30%,?,-22%,-4%
COc1ccc2ccccc2c1CNCCCN1CCOCC1,-19%,8%,-7%,46%,-14%
O=C(CCn1cnnn1)Nc1ccc(Cl)c(Cl)c1,7%,-5%,-1%,28%,-4%
COc1ccccc1CNC(=O)c1ccccc1C(=O)NC(CC(C)C)C(=O)NCc1ccccc1OC (centres undefined),?,7%,35µM*,3%,-5%[59 µM]
Cn1c(=O)[nH]c(=O)c2c1nc(NCCc1ccccc1)n2CC(O)COc1ccccc1 (centres undefined),-23%,3%,-1%,13%,?
Cc1ccc(C(=O)N/C(=C\c2ccc(-c3ccccc3[N+](=O)[O-])o2)C(=O)NCCCN2CCOCC2)cc1,?,12%,?,0%,45µM*
CCOc1cc(N2CCOCC2)c(OCC)cc1NC(=O)CCS(=O)(=O)c1ccc(Cl)cc1,nt,20%,-32%,-17%,22µM*
COc1ccc(C2CC(=O)N(CC(=O)NCC3CCCO3)c3ccccc3S2)cc1OC (centres undefined),-1%,-3%,-12%,15%,-24%
COc1ccc(CNS(=O)(=O)c2ccc3c(c2)CC(C)N3C(=O)C2CC2)cc1 (centres undefined),-6%,1%,-14%,32%,-3%[59 µM]
COC(=O)CSc1nnc2n(-c3ccc(OC)cc3)c(=O)c3c4c(sc3n12)CCCCC4,6%,-10%,-7%,37%,-1%
S=c1[nH]nc(-c2cccc(Cl)c2)n1/N=C/c1ccc(-c2ccccc2Br)o1,-13%,-13%,-29%,11%,?
SMILES,BAZ2B inh,GLS inh,JMJD2A Tudor,HP1b binding inh,G9a block
CCS(=O)(=O)C1=NN2C(=N)/C(=C\c3ccc(OC(=O)c4ccco4)c(Br)c3)C(=O)N=C2S1,50µM*,nt,nt,nt,-17%[59 µM]
O=[N+]([O-])C1=CC=C2C(=NC3(CCCCC3)N2O)C1=NCCO,50µM*,3%,-16%,-34%,?
Nc1c(-c2ccccn2)cnn1-c1nc(-c2ccc(F)cc2)cs1,-5%,-3%,-9%,73%,-9%
O=C(O)c1ccc(/C=C2\SC(=S)N(NC(=O)c3ccccc3)C2=O)cc1,-20%,-1%,-7%,30%,?
COc1ccc(-c2ccc(/C=C3\C(=O)N(c4ccccc4)N=C3c3ccccc3)o2)c([N+](=O)[O-])c1,8.9µM*,-2%,?,3.5µM*,7.1µM*
COc1ccc(CN(CCCN2CCOCC2)C(=O)Nc2cccc(Cl)c2)cc1OC,-34%,-1%,-17%,-4%,-7%[59 µM]
Cc1ccc(/C=N/n2c(-c3ccco3)n[nH]c2=S)cc1,?,?,10µM*,56µM*,0.63µM*
COc1cc(NC(=O)c2cc3ccccc3cc2O)c(OC)cc1Cl,-26%,-3%,3%,56%,21%[12.7 µM]
Nc1ncnc2c1ncn2C1CCCO1 (centres undefined),7%,-8%,-1%,52%,3%[59 µM]
O=[N+]([O-])c1ccc(O)c(N=Cc2sc3ccccc3c2O)c1,14µM*,26%,45µM*,-35%,45µM*
CCCc1nn2c(=O)cc(COC(=O)c3cccc(NC(=O)c4ccc(OCC)cc4)c3)nc2s1,-7%,-3%,-13%,20%,-4%[12.7 µM]
Fc1ccc(CN2CCCCCC2)c(F)c1,?,13%,?,?,-9%[12.7 µM]
COC(=O)Cn1c(=NC(=O)C(C)C)sc2c(C)cc(C)cc21,-5%,1%,0%,38%,-5%[59 µM]
Cn1c2c(c(=O)n(C)c1=O)C(c1ccccc1Cl)C(C#N)=C(N)O2 (centres undefined),-23%,-2%,2%,61%,25µM*
Fc1ccccc1C(c1nnnn1Cc1ccc2c(c1)OCO2)N1CCN(Cc2ccco2)CC1 (centres undefined),-4%,-4%,-34%,2%,50µM*
CN(CCO)c1nc(N)c2c(N)nc3c(c2c1C#N)CC(=O)N3Cc1cccs1,-26%,5%,-7%,34%,?
N#Cc1c(N(CCO)CCO)nc(N)c2c(N)nc3c(c12)CC(=O)N3Cc1cccs1,?,?,?,-15%,45µM*
CN(C)/C=C/C=C1C(=O)CCCC1=O,56µM*,-30%,?,?,?
CCSc1nc(=S)cc(C)[nH]1,19%,-12%,-11%,4%,10µM*
COC(=O)c1ccc(NC(=O)CCc2c(C)nc3c(-c4ccccc4)c(C)nn3c2C)cc1,?,5%,-8%,35%,1%[59 µM]
CC1CCN(C(=O)c2nc[nH]c2C(=O)O[C@H](C)c2ccccc2)CC1,0%,0%,-14%,24%,0%[0.501 µM]
O=C(Nc1ccc(Cl)cc1)c1ccc(-n2cncn2)c([N+](=O)[O-])c1,0%,0%,-22%,18%,8%[59 µM]
CCOc1cc2c(cc1C=O)OC(C)C2 (centres undefined),-11%,5%,1%,30%,-6%[12.7 µM]

# Assay outcomes from PubChem.
